Laboratory results: the supplement of paper PMC11732987, “Enantioselective OTUD7B fragment discovery through chemoproteomics screening and high-throughput optimisation” (Communications Chemistry, 2025)

Legend:
Experiment in all cases: log2 ratio of Biotin-Ahx-Ub-VS probe labelling (fragment/DMSO); higher = less target engagement (more negative = stronger competition), active = hit call of the paper (q ≤ 0.05, log2 ratio ≤ -1)
Details in all cases: compound concentration: 200 uM; treatment time: 3 h
USP42 = biological target: T1, USP42 (UniProt Q9H9J4)
T1 sequence (whole entry): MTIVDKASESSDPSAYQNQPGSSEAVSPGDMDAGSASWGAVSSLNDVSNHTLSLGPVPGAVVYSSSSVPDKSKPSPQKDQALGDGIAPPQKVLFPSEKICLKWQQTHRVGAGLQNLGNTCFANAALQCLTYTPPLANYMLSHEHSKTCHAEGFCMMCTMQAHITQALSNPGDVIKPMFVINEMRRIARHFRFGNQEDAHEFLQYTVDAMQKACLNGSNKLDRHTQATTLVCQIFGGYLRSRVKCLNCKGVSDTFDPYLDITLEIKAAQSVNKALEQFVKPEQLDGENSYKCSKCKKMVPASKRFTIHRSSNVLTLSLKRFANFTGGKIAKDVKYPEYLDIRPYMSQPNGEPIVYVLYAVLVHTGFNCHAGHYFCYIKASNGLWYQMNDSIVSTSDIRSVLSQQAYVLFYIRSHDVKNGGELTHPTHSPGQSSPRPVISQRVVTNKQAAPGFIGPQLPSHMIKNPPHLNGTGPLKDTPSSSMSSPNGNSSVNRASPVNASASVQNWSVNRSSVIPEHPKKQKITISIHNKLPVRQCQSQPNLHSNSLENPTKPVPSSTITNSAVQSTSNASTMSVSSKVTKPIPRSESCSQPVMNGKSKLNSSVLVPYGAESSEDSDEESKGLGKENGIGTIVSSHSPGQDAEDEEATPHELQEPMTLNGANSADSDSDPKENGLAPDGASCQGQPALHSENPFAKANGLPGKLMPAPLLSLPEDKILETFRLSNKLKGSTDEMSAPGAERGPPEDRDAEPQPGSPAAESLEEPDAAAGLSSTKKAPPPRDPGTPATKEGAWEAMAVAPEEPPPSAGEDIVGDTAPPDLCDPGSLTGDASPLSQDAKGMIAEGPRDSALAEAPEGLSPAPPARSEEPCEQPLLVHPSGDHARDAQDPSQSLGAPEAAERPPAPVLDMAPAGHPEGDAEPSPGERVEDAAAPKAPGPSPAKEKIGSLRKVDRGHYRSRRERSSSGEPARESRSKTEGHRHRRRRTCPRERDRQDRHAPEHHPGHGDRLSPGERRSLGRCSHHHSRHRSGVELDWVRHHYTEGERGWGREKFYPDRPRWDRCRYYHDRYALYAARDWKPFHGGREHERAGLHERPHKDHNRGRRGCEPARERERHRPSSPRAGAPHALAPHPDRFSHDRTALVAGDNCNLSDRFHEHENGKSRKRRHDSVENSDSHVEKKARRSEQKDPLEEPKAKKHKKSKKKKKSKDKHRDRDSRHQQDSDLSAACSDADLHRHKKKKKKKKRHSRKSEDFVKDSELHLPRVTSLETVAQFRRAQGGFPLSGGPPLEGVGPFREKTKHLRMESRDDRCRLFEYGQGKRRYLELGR
Summary of the method: (§1)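 HEK293T lysate, 495 µg per sample in Tris/CHAPS/IGEPAL buffer with protease inhibitors, was treated in triplicate with fragment at 200 µM or vehicle for 3 h and then with Biotin-Ahx-Ub-VS at 0.5 µM final for 1 h. Labelled DUBs were NeutrAvidin-enriched, digested with LysC and trypsin, and run by diaPASEF LC-MS/MS. Spectronaut label-free quantities were global-median-normalised, and values are average log2 fragment/vehicle ratios by unpaired t-test on proteins with ≥2 unique peptides.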

USP46 = USP46 (UniProt P62068)
Summary of the method: as §1

USP47 = biological target: T2, USP47 (UniProt Q96K76)
T2 sequence (whole entry): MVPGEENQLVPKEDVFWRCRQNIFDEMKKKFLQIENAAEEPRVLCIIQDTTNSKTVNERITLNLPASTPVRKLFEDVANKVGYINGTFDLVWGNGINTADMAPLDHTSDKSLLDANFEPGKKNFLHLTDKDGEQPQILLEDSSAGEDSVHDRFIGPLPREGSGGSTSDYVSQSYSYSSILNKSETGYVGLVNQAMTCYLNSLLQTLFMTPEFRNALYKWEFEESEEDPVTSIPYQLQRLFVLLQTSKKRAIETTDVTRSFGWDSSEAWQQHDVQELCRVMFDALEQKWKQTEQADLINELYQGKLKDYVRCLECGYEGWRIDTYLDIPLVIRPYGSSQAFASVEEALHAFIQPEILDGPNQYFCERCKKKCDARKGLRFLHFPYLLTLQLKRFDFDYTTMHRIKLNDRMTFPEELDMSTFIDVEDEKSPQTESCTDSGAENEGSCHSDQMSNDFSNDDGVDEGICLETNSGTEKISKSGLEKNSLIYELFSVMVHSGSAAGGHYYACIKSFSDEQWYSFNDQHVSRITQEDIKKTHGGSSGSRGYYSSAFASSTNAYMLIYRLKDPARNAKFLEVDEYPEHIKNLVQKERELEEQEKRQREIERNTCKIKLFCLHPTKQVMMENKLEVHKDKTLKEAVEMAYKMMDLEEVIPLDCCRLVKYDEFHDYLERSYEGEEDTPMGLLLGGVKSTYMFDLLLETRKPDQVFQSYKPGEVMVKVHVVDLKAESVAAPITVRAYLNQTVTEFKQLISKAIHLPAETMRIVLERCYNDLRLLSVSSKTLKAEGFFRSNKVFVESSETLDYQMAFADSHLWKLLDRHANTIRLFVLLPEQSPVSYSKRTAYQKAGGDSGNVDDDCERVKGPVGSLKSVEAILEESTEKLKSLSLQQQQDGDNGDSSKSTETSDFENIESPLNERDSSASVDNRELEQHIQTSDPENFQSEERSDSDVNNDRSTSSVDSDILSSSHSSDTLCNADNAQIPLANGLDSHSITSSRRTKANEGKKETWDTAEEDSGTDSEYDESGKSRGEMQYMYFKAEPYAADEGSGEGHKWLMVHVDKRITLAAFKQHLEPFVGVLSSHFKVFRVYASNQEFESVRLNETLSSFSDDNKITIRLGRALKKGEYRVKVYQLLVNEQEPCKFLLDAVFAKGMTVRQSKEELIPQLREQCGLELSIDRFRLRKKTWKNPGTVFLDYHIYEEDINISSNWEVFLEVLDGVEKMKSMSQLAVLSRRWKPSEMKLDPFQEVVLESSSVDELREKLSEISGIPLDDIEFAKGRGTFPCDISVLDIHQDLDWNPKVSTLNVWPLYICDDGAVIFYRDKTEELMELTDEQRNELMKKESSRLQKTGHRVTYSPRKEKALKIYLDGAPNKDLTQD
Summary of the method: as §1

USP48 = biological target: T3, USP48 (UniProt Q86UV5)
T3 sequence (whole entry): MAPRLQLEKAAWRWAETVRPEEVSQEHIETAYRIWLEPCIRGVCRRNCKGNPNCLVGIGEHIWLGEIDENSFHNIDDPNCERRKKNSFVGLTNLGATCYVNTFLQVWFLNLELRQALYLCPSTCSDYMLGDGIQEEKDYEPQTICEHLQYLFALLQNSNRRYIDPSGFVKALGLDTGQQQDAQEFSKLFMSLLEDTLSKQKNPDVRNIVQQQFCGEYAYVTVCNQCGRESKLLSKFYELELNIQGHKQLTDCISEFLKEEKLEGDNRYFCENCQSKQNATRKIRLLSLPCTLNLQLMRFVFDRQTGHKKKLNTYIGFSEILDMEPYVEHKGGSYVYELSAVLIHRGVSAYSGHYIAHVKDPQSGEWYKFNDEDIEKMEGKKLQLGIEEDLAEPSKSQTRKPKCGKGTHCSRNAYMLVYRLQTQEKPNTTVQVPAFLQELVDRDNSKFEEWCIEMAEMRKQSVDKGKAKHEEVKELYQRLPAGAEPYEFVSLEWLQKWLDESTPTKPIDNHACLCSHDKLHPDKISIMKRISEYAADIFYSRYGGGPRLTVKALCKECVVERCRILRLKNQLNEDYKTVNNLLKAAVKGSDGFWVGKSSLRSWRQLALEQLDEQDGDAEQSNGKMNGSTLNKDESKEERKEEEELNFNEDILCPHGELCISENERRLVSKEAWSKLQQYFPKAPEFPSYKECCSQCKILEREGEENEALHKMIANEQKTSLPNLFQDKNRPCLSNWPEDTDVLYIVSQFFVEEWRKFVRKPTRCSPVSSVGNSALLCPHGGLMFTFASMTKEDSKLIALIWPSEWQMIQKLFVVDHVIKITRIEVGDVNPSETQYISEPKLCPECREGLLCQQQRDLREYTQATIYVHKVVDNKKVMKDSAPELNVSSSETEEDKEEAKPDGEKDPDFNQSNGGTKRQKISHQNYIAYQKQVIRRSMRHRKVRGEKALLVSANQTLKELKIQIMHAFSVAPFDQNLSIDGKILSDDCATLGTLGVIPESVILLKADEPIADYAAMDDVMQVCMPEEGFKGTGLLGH
Summary of the method: as §1

USP5 = biological target: T4, USP5 (UniProt P45974)
T4 sequence (whole entry): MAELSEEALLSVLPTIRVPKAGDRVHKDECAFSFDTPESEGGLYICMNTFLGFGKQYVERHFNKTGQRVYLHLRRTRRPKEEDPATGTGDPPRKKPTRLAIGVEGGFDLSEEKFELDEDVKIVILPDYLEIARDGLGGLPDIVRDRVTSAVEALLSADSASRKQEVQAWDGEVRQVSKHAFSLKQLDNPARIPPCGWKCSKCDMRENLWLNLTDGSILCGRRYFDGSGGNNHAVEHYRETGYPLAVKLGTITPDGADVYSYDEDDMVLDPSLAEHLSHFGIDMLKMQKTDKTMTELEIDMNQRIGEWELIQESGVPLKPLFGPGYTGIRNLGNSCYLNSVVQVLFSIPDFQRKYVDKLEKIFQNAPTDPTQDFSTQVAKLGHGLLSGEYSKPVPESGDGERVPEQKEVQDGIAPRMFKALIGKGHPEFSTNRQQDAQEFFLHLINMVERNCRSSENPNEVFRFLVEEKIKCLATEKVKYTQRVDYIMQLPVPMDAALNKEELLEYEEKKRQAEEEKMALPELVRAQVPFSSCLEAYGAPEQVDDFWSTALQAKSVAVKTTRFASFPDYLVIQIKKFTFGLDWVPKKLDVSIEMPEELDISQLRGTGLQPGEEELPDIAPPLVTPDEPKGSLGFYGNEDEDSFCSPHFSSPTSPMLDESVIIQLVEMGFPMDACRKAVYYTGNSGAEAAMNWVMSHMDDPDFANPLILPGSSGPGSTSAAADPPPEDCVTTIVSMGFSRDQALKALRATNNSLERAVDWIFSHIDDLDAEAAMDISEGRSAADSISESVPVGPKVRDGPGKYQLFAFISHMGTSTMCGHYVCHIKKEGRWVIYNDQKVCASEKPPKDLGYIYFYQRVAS
Summary of the method: as §1

USP54 = USP54 (UniProt Q70EL1)
Summary of the method: as §1

USP7 = USP7 (UniProt Q93009)
Summary of the method: as §1

USP8 = biological target: T5, USP8 (UniProt P40818)
T5 sequence (whole entry): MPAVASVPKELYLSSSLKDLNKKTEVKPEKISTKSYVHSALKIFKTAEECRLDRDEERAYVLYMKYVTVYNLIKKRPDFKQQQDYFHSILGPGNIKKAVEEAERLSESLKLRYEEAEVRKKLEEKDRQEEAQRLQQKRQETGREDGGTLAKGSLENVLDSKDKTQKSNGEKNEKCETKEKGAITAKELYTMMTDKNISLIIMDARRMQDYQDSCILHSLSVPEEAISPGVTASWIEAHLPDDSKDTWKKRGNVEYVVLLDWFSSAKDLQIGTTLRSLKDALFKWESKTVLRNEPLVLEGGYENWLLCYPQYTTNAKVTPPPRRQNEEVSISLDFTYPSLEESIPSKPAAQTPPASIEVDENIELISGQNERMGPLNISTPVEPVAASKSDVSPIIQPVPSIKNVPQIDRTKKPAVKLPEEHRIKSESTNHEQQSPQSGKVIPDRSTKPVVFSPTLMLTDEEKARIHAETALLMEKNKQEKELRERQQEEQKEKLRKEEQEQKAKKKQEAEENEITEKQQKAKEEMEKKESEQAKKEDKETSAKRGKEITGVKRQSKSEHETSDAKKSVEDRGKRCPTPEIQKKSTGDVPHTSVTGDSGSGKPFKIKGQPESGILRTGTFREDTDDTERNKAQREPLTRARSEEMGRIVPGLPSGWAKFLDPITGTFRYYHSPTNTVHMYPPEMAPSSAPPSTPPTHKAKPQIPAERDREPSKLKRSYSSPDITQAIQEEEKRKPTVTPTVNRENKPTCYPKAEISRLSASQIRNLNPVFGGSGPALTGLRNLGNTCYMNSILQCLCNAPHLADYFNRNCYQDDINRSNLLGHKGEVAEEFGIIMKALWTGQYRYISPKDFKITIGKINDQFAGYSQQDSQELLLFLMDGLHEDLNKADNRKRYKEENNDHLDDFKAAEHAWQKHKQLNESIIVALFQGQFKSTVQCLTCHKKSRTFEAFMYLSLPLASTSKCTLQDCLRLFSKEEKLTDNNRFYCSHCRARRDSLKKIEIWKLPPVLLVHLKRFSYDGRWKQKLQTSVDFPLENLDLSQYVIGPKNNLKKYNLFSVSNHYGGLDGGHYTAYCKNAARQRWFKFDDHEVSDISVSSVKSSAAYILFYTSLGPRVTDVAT
Summary of the method: as §1

USP9X = USP9X (UniProt Q93008)
Summary of the method: as §1

UniProt O00487 = biological target: UniProt O00487
Summary of the method: as §1

Measured: log2 ratio of Biotin-Ahx-Ub-VS probe labelling

UniProt O00487, sequence (O00487 whole entry): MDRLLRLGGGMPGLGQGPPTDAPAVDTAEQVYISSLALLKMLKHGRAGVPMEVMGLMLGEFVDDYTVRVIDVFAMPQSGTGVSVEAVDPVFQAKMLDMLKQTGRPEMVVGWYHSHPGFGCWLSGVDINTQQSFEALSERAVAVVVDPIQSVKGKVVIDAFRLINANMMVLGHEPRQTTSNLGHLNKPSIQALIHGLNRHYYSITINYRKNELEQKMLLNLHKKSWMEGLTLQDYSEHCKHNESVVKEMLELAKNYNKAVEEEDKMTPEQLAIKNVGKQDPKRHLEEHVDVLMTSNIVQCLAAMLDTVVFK
USP9X, sequence (Q93008 whole entry): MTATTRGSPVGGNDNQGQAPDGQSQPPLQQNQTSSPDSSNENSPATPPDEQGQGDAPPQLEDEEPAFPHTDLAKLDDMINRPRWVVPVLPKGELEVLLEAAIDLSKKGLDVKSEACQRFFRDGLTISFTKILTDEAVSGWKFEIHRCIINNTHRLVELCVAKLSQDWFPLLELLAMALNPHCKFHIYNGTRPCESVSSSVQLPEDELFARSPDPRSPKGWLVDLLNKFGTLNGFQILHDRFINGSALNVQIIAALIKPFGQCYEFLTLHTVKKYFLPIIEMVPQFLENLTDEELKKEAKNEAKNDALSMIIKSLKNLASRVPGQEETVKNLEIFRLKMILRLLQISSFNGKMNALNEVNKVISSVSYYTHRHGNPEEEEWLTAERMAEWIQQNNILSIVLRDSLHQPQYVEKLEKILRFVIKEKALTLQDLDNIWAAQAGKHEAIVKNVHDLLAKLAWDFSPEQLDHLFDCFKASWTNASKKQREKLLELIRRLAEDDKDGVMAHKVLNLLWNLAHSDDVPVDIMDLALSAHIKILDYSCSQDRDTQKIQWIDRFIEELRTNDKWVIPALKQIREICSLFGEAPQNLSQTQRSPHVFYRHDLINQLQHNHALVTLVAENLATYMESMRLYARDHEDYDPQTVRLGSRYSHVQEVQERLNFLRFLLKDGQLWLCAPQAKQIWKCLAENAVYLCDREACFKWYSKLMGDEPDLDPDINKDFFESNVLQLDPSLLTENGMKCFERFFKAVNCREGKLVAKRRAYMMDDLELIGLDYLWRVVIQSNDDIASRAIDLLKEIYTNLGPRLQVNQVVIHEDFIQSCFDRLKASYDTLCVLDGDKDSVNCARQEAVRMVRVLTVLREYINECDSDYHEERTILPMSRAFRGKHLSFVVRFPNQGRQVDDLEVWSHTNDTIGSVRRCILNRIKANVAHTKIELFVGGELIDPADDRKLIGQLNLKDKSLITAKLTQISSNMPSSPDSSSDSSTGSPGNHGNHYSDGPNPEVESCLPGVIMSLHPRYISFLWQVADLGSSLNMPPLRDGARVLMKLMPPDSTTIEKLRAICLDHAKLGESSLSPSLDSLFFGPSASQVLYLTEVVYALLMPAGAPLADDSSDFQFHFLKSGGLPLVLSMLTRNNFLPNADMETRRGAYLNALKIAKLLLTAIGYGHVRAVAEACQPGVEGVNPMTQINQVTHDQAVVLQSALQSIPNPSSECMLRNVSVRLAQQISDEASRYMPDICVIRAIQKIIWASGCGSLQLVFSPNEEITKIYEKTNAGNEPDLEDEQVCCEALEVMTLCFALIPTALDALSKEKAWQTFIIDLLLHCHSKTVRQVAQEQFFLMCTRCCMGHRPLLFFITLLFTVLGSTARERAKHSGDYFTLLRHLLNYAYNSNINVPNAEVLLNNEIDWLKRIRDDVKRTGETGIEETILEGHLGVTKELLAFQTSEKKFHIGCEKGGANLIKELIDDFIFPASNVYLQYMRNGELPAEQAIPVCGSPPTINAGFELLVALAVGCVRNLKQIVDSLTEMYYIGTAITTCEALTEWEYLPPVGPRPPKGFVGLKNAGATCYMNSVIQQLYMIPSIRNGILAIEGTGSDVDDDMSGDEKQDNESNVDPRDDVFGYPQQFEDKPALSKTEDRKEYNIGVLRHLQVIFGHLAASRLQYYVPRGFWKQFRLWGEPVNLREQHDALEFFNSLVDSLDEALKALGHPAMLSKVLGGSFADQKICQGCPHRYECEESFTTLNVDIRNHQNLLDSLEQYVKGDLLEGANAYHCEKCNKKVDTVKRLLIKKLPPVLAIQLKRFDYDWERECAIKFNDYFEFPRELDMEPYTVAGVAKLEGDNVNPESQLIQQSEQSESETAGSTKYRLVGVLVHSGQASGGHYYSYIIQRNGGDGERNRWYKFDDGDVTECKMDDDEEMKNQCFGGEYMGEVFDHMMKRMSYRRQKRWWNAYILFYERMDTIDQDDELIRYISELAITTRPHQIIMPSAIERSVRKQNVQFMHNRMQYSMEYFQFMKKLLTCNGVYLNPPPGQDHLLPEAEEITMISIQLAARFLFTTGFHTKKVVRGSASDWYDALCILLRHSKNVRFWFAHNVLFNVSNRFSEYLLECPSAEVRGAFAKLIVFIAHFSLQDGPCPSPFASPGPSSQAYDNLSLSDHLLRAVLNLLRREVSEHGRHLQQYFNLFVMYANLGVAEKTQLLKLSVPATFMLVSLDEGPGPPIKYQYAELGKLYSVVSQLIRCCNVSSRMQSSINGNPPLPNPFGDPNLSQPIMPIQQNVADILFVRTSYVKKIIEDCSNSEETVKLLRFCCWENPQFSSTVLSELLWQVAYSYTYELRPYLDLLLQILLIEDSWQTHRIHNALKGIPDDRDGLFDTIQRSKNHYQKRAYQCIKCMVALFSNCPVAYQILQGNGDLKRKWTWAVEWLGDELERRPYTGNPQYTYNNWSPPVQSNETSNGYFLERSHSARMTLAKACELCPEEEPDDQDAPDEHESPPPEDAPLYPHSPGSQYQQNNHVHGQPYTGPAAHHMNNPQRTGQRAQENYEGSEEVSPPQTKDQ
USP54, sequence (Q70EL1 whole entry): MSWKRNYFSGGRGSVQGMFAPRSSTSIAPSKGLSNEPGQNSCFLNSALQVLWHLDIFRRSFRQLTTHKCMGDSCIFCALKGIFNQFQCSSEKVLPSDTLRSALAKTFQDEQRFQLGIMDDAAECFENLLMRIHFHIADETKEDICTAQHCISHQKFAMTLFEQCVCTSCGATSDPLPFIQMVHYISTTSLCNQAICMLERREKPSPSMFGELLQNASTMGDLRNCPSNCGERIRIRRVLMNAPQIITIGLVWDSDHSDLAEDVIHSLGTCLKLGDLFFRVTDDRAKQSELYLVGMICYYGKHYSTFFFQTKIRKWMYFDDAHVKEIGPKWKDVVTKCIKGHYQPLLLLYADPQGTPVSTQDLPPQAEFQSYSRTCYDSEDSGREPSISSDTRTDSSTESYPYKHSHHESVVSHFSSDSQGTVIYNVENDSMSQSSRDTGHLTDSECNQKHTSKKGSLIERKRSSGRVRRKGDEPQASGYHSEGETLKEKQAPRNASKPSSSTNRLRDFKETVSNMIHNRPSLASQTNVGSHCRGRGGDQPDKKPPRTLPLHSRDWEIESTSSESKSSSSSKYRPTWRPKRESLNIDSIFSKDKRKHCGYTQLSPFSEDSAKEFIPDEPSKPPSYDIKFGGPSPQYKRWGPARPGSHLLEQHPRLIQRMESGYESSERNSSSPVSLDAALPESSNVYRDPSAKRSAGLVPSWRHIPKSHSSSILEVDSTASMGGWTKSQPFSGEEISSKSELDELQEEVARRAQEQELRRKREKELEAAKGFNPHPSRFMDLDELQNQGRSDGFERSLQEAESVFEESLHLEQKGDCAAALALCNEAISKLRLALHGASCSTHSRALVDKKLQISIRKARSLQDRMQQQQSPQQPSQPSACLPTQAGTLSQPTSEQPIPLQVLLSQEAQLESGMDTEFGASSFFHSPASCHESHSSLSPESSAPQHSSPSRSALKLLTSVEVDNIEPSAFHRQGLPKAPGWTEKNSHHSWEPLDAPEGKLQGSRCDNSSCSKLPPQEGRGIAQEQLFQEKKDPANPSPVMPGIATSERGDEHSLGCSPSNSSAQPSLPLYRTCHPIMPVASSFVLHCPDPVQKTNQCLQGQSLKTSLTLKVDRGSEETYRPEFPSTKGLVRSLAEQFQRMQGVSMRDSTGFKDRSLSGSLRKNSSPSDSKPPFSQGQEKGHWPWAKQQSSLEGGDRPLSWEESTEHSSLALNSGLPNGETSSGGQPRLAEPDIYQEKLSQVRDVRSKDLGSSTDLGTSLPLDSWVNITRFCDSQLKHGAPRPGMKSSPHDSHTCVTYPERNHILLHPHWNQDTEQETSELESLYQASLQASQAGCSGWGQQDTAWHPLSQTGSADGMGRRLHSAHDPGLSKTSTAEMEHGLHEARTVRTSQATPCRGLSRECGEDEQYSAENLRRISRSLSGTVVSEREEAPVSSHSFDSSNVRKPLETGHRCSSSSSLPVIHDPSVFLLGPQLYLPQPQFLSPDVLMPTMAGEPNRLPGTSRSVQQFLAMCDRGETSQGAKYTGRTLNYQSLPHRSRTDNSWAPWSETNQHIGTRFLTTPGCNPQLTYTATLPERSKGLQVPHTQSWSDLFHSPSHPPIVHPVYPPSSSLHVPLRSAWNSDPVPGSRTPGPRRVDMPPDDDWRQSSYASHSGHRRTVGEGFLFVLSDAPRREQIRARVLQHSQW
USP46, sequence (P62068 whole entry): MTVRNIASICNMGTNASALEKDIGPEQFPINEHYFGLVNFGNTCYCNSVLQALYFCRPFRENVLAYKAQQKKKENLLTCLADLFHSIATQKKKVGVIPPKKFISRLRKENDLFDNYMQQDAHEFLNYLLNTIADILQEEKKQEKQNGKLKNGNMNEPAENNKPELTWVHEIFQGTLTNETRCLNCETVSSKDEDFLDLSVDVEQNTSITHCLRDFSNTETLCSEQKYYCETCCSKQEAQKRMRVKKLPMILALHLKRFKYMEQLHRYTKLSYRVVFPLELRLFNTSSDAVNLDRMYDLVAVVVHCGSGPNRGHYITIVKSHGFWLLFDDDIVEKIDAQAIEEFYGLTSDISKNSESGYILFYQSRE

O=C(CCl)N1CCCC2CCCCC21 (stereo not given)
inactive: USP42 0.484 | USP46 -0.132 | USP47 -0.696 | USP48 -0.516 | USP5 0.0316 | USP54 0.268 | USP7 -0.486 | USP8 -0.0438 | USP9X -0.183 | UniProt O00487 -0.107
